Source: PubChem BioAssay (National Center for Advancing Translational Sciences (NCATS))
Hits are enriched below; roughly 4.8% of the tested compounds scored in any of these assays.
TGFb inhibitor – blocks TGF-b signaling | actives 1.2% (n = 410,000) | AID 588855 | Potency, µM (highest dose often 46.1 µM), for the others: at the top dose activity, negative = inhibition, usual class: inhibitors | HepG2 CAGA-GFP TGF-b/SMAD3 reporter, GFP fluorescence, 18 h; TGF-beta stimulated, 500 pg/mL final; also: potency is read from the fitted curve at half-maximal effect; % is scaled to controls: 0 for no effect and ±100 for the full control effect; nearly all actives have a fitted effect of over 65% in size
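TGF-beta reporter screen: HEPG2 CAGA-GFP, 1% FBS, 500 pg/mL TGF-beta final, 18 h; per-cell GFP summed per well; curves fitted and categorized by class.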
S2 tox – reduces viability in counter-screen for ATXN expression inhibitors; S2 cells (HEK-293 line with an ATXN2-luciferase reporter) viability, CellTiter-Fluor protease fluorescence, 24 h; Potency, µM (highest dose often 56.7 µM), actives largely listed as cytotoxic; actives 0.49% (n = 400,000); AID 651635; also: potency is read from the fitted curve at half-maximal effect; nearly all actives have a fitted effect of over 40% in size
DRD3 antagonist – antagonists of human D3 dopamine receptor. D3R cells, DiscoveRx beta-arrestin luminescence, antagonist mode; stronger effect = lower value. max response, negative = inhibition, %. actives 2.5% (n = 360,000). AID 652054; in the data active = max response below about -50%; inconclusive = no clear call, values can overlap the other calls; also: % is scaled to controls: 0 for no effect and ±100 for the full control effect
Target sequence (P35462 whole entry, looked up): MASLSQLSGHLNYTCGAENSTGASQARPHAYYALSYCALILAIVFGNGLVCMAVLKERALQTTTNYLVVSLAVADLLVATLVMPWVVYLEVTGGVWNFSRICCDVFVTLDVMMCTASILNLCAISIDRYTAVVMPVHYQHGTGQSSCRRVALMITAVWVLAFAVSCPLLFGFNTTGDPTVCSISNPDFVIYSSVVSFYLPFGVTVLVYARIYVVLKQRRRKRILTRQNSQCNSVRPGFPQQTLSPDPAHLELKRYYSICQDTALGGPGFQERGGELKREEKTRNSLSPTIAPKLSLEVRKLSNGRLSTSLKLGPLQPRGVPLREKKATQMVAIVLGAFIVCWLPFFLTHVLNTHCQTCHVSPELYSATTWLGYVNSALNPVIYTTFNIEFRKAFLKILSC
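Cells expressing the human receptor were seeded at 1500 cells/well, incubated overnight at 37 degrees C in 5% CO2, then exposed to library compounds with dopamine controls for 90 minutes at 37 degrees C before luminescent detection.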
DRD3 agonist – agonists of human D3 dopamine receptor. P35462. D3R DiscoveRx beta-arrestin cells, luminescence, 90 min. max activation, %. actives 0.58% (n = 410,000). AID 652048; in the data active = max activation above about 30%; also: 0% is about no effect
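Agonist-mode cell screen: cells plated at 1500/well and incubated overnight at 37 °C, then exposed to library compounds for 90 min at 37 °C. Detection reagent was added for 30–60 min at room temperature, and luminescence was read.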
HepG2 viability – kills HepG2 cells in TGF-b inhibitor counter-screen; HepG2 CAGA-GFP viability, ATP luminescence, 18 h; Potency, µM (doses to about 46.1 µM), for the others: at the top dose activity change, negative = cytotoxicity, hits mostly cytotoxic; actives 0.76% (n = 410,000); AID 588856; also: potency is read from the fitted curve at half-maximal effect
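HepG2 CAGA-GFP cells (1000/well, DMEM with 1% FBS) received compound, then TGF-beta at 500 pg/mL final, and were incubated 18 hours at 37 degrees C. Viability was read by CellTiter-Glo luminescence. Media-only wells were set as complete cell-killing and DMSO as no toxicity.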
ATXN2 expr inh – inhibitors of ATXN2 expression; HEK-293 ATXN2-luciferase reporter, luminescence, 24 h; Potency, µM (series often up to 57 µM), inactives show at the highest dose activity change, negative = inhibition, hits mostly inhibitors; actives 0.72% (n = 360,000); AID 1745845; also: potency is read from the fitted curve at half-maximal effect; % is scaled to controls: 0 for no effect and ±100 for the full control effect; nearly all actives have a fitted effect of over 55% in size
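qHTS (up to 57 uM final) was run with 24 h compound exposure of reporter cells at 37 °C. Each well was multiplexed: SteadyGlo luminescence measured ATXN2-luciferase expression after a fluorogenic Gly-Phe-AFC viability readout (25 uM final).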
Starred values were filed as active, the others as inactive; i = inactive; ? = inconclusive; / = no result shown; ! = not confirmed by another sample; [ ] = dose if it differs, or a comment. Unless noted, calls follow the shape of the dose curve; as a rule, active = well fitted curve in the direction sought with a large enough effect; inconclusive = small, poorly fitted or top-dose-only effect, or another doubt; inactive = no such curve, though single readings can be large; an effect the other way counts as inactive or inconclusive.

SMILES	TGFb inhibitor	S2 tox	DRD3 antagonist	DRD3 agonist	HepG2 viability	ATXN2 expr inh
c1ccc(Nc2nc(NCC3CCCO3)c3ccccc3n2)cc1 (configuration not stated)	?	?	10	-3	-18%	-32%[11.3 µM]
CCN(CC)c1ccc(C(=O)NNC(=O)CCNC(=O)c2ccccc2)cc1	-2%	i	27	-16	-26%	-2%
O=C(N/N=C/c1ccc([N+](=O)[O-])s1)c1ccncc1	?	i	-22	-5	13µM*	?
COc1ccc2[nH]cc(C(=O)CN3CC(C)CC(C)C3)c2c1 (configuration not stated)	1%	?	7	-2	-7%	-14%
CCc1ccccc1NC(=O)N1CCN(c2cc(-c3noc(C)n3)ccc2C)CC1	3%	i	/	-10	-23%	5%
Cc1ccc(C(=O)Nc2cccc(C(F)(F)F)c2)cc1-c1ccc2nc(NCCN3CCOCC3)ncc2c1	/	/	/	/	/	6.1µM*
COc1ccc(-c2noc(-c3ccc(NCCc4ccccc4)c([N+](=O)[O-])c3)n2)cc1OC	-14%	i	/	4	2%	10%
CCc1ccc(Nc2nc(N)nc(CSc3nc4ccccc4s3)n2)cc1	?	?	13	10	7.9µM*!	-35%
CC(C)C[C@H]1CNC(=S)N1CC1CCN(CCCC2CCCCC2)CC1	?	i	-101*	-46	-56%	-13%
Nc1nc(NCc2cccc(Cl)c2)c2[nH]cnc2n1	-20%	/	/	/	-29%	/
CCc1nc2ccc(C(=O)Nc3ccc4c(c3)OCC(=O)N4)cn2c1N(CC)Cc1cccc(Br)c1	?	40µM*	0	5	-19%	?
CCC(C)NCCOCCOc1ccc(F)cc1 (configuration not stated)	-6%	i	-66*	-9	5%	0%
O=C(O)c1ccc(CSc2nc3ccccc3[nH]2)cc1	4%	i	4	3	1%	0%
COc1ccccc1Nc1nc(N)nc(CSc2nc(C)cc(C)n2)n1	1%	i	12	3	-3%	0%
CC(=O)c1ccc(NC(=O)CCNS(=O)(=O)c2cccc3nonc23)cc1	-7%	i	-15	-2	-11%	-4%
CN(Cc1ccc(Cl)cc1)C(CCc1ccccc1)C(=O)NC1CCCCC1 (configuration not stated)	?	i	-60*	-17	-25%	-14%
CCOC(=O)c1c(-c2ccccc2)oc2ccc(NS(=O)(=O)c3ccccc3)cc12	16µM*	?	/	17	-58%	?
COc1ccc(C(=O)CCN2CCc3cc(OC)c(OC)cc3C2)cc1	?	/	-59*	-19	-3%	?
CCC/C=C/c1ccc(CN2C(C)C(=O)N(Cc3cn(Cc4ccco4)nn3)CCS2(=O)=O)cc1 (configuration not stated)	22µM*	?	-6	3	-33%	-29%
CC1(Cc2ccccc2Cl)C(=O)Nc2c(Cl)cccc21 (configuration not stated)	0%	i	0	-15	0%	-22%
Cc1cc(C)cc(NS(=O)(=O)c2ccc3[nH]cc(C(=O)NCc4ccco4)c(=O)c3c2)c1	?	?	?	12	-51%	?
Cn1c(C(=O)NCCCN2CCCCCC2)cc2c(=O)n(C)c3ccccc3c21	14%	?	-7	-8	-5%	1%
c1cc(-c2cc3nc(NC4CCCCC4)ccn3n2)ccc1OCCN1CCOCC1	11µM*	25µM*	97	2	-72%	?
CCOC(=O)c1ccccc1Nc1cn(C(C)=O)c2ccccc12	-15%	i	33	6	-21%	-6%
Cc1cc(OCCCCCN2CCCC2)ccc1Cl	?	?	-25	-28	-37%	-22%
SMILES	TGFb inhibitor	S2 tox	DRD3 antagonist	DRD3 agonist	HepG2 viability	ATXN2 expr inh
CCCCNCc1cc2ccccc2o1	-6%	i	-51*	-12	-14%	5%
Cc1ccc(Cn2c(CCNc3nc(-c4ccc(C)cc4)cs3)nc3cc(C(=O)NCCCO)ccc32)cc1	-1%	i	6	31*	-7%	-26%
CC(C)(C)C(=O)NC(NC(=S)Nc1sc2c(c1C#N)CCCC2)C(Cl)(Cl)Cl (configuration not stated)	-17%	i	-55*	9	-59%	12%
COc1cccc(CNC(=O)C2=C(C)C(=O)OC23CCN(C(C)=O)CC3)c1OC	0%	/	/	2	-2%	/
COc1ccc2c(c1)c1c(c(=O)n(Cc3ccccc3)c(=O)n1Cc1ccccc1)n2C	-4%	?	/	2	8%	-6%
Cn1c(C(=O)N2CCN(c3ccc(Cl)cc3)CC2)cc2c(=O)[nH]c3ccccc3c21	-11%	i	41	1	-28%	-20%
CN(C)c1ccc(/C=C/c2c(Br)cnc3ccccc23)cc1	1%	/	/	/	-12%	/
CCN(c1ccccc1)S(=O)(=O)c1ccc(C(=O)N(CCCN(C)C)c2nc3cc4c(cc3s2)OCO4)cc1	22µM*	i	-17	-21	-108%	?
CC=CC(=O)N(CC)c1ccccc1C	/	/	/	/	/	-2%
O=S(=O)(Nc1c(Br)cc(Br)c2cccnc12)C1CC1	0%	/	/	/	-26%	/
C=Cc1ccc(Cn2c(C(=O)O)c(CNCc3ccccc3)c3ccc(C)cc32)cc1	?	16µM*	/	-13	20µM*	0%
CN1CCN(c2ccccc2NS(=O)(=O)c2ccc3c(c2)CCN3C(=O)C2CCC2)CC1	0%	i	-52*	-12	-48%	-12%
CC(C)C[C@H](NC(=O)c1[nH]cnc1C(=O)Nc1ccc(CNC(=O)OC(C)(C)C)cc1)C(=O)OCc1ccccc1	?	?	26	-16	-42%	28µM*
Cc1ccc(-c2noc(C3CCCN(C(=O)c4c(F)cccc4F)C3)n2)cc1 (configuration not stated)	-28%	i	-70*	22	-1%	4%
Cc1c(CN(C)C(=O)c2cc(-c3ccccc3)nc3ccc(Br)cc23)cnn1C	-26%	?	/	4	-29%	22µM*
COC(=O)COc1ccc2c(-c3ccc(OC)cc3)cc(=O)oc2c1	5%	i	-25	-10	-7%	11%
Cc1cc(C)nc(SCC(=O)N2CCOCC2)n1	1%	i	-54*	15	-11%	-6%
CCOc1ccc(C[C@H]2NC(=O)CCSSC[C@@H](C(=O)N3CCC[C@H]3C(=O)N[C@@H](CCCN)C(=O)NCC(N)=O)NC(=O)[C@H](CC(N)=O)NC(=O)[C@H]([C@@H](C)O)NC(=O)[C@H]([C@@H](C)CC)NC2=O)cc1	/	i	/	3	/	/
O=S(=O)(c1cccc(C(F)(F)F)c1)N(CCCN1CCOCC1)Cc1cccs1	-2%	i	-80*!	-19	-21%	-8%
Cc1nnc(N2CCCC(C(=O)NCCc3ccc(Cl)cc3)C2)c2nn(-c3ccccc3)c(C)c12 (configuration not stated)	-24%	?	/	0	-17%	-18%
